Results from the supplement of paper PMC11732987, “Enantioselective OTUD7B fragment discovery through chemoproteomics screening and high-throughput optimisation” (Communications Chemistry, 2025).

Assays:
USP38 = biological target: T1, USP38 (UniProt Q8NB14); test: log2 ratio of Biotin-Ahx-Ub-VS probe labelling (compound/DMSO); higher = less target engagement, active = hit call of the paper (q ≤ 0.05, log2 ratio ≤ -1); conditions: treatment time: 3 h
T1 sequence (whole entry): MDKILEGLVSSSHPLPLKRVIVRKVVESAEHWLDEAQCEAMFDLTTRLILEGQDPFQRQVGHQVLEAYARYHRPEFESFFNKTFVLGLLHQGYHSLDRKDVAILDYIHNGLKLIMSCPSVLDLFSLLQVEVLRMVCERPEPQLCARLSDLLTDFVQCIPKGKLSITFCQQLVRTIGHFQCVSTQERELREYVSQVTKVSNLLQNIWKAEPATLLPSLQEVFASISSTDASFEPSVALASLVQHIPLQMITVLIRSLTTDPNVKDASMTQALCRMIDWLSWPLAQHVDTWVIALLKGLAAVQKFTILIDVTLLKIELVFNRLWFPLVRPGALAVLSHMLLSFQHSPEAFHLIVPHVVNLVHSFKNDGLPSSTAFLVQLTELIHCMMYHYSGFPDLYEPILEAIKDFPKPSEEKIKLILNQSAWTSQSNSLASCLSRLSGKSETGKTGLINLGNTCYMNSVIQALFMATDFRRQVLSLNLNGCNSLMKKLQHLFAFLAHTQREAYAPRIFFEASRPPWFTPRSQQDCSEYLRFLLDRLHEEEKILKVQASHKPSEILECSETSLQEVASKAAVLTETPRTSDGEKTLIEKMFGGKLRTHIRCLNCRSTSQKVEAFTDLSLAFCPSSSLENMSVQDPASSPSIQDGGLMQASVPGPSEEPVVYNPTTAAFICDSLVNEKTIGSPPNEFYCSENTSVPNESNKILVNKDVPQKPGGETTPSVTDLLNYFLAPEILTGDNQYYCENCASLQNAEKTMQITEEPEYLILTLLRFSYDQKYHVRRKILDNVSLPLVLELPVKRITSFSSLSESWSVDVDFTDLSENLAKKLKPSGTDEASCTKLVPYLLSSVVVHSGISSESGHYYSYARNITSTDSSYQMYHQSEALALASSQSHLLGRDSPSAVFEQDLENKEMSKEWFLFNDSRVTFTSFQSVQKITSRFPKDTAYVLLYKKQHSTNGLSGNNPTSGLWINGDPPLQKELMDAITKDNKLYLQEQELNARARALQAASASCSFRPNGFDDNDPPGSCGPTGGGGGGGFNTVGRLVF
In short: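 HEK293T lysate (495 µg per sample, in Tris/CHAPS/IGEPAL buffer with protease inhibitors) was treated in triplicate with compound over a concentration series or DMSO for 3 h, then with Biotin-Ahx-Ub-VS (0.5 µM final) for 1 h. Labelled DUBs were NeutrAvidin-enriched, digested with LysC and trypsin, and run by diaPASEF LC-MS/MS. Spectronaut label-free protein quantities were global-median-normalised. Values are average log2 ratios compound/DMSO from an unpaired t-test, using proteins with ≥2 unique peptides.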

ALG13 = biological target: T2, ALG13 (UniProt Q9NP73); test: log2 ratio of Biotin-Ahx-Ub-VS probe labelling (fragment/DMSO); higher = less target engagement (more negative = stronger competition), active = hit call of the paper (q ≤ 0.05, log2 ratio ≤ -1); conditions: compound concentration: 200 uM; treatment time: 3 h
T2 sequence (whole entry): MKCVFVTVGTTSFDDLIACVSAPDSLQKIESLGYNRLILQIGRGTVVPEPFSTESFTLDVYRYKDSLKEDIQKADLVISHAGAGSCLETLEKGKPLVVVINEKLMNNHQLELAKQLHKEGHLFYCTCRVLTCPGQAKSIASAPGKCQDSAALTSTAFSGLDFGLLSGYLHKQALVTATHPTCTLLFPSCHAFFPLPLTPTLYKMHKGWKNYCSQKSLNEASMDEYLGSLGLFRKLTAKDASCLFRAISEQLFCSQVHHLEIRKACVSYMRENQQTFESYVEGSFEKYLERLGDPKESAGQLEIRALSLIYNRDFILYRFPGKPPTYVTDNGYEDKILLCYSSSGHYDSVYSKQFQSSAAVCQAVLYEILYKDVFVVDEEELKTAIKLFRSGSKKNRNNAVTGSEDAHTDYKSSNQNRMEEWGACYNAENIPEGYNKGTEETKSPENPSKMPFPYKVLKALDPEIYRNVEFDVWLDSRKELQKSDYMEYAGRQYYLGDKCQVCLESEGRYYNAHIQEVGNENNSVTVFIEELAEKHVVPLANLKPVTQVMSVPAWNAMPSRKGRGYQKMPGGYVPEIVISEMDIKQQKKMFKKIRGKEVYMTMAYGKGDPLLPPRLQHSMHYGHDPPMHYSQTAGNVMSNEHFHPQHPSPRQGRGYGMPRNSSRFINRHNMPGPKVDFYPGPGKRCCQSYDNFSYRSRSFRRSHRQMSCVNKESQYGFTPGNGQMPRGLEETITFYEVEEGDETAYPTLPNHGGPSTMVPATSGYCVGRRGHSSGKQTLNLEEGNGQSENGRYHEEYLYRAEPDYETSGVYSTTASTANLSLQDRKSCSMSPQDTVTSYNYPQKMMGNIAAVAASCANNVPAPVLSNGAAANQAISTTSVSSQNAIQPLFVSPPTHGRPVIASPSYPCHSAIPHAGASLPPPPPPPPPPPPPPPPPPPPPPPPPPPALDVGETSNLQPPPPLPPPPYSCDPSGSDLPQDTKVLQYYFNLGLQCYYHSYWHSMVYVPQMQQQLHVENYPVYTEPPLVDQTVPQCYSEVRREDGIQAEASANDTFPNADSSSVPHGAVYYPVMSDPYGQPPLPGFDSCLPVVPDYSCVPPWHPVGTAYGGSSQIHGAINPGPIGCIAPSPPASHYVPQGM
In short: (§1)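 HEK293T lysate, 495 µg per sample in Tris/CHAPS/IGEPAL buffer with protease inhibitors, was treated in triplicate with fragment at 200 µM or vehicle for 3 h and then with Biotin-Ahx-Ub-VS at 0.5 µM final for 1 h. Labelled DUBs were NeutrAvidin-enriched, digested with LysC and trypsin, and run by diaPASEF LC-MS/MS. Spectronaut label-free quantities were global-median-normalised, and values are average log2 fragment/vehicle ratios by unpaired t-test on proteins with ≥2 unique peptides.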

ATXN3 = ATXN3 (UniProt P54252); test: as above; conditions: compound concentration: 200 uM; treatment time: 3 h
In short: as §1

BAP1 = biological target: T3, BAP1 (UniProt Q92560); test: as above; conditions: compound concentration: 200 uM; treatment time: 3 h
T3 sequence (whole entry): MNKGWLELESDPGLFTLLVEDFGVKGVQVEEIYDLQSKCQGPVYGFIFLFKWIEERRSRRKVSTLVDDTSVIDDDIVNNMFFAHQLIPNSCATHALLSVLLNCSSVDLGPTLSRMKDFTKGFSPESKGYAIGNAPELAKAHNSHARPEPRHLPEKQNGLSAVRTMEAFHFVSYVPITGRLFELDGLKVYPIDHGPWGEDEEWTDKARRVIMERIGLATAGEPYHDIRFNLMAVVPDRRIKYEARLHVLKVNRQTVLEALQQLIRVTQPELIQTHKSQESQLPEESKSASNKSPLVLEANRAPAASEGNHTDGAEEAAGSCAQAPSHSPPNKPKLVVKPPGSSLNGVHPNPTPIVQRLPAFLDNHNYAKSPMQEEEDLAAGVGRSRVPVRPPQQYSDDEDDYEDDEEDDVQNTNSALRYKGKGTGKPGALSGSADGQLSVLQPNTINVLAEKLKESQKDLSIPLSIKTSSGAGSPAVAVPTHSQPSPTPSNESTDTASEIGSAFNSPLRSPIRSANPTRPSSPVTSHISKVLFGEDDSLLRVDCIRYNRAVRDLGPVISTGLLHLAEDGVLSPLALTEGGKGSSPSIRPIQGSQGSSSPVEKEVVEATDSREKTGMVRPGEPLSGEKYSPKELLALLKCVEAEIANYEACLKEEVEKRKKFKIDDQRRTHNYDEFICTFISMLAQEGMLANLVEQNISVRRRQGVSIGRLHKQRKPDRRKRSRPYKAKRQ
In short: as §1

EIF3F = EIF3F (UniProt O00303); test: as above; conditions: compound concentration: 200 uM; treatment time: 3 h
In short: as §1

EIF3H = EIF3H (UniProt O15372); test: as above; conditions: compound concentration: 200 uM; treatment time: 3 h
In short: as §1

FAM105A = biological target: T4, FAM105A (UniProt Q9NUU6); test: as above; conditions: compound concentration: 200 uM; treatment time: 3 h
T4 sequence (whole entry): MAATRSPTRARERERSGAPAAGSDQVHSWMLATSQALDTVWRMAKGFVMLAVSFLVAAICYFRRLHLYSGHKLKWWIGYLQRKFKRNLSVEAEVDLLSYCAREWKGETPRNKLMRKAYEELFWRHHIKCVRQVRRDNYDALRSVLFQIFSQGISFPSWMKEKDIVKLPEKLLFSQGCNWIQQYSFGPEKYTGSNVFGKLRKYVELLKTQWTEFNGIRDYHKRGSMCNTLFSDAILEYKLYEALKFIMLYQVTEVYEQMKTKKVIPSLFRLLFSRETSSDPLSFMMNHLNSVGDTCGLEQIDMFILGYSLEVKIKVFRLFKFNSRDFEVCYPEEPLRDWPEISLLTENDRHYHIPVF
In short: as §1

OTUB1 = OTUB1 (UniProt Q96FW1); test: as above; conditions: compound concentration: 200 uM; treatment time: 3 h
In short: as §1

OTUD4 = biological target: T5, OTUD4 (UniProt Q01804); test: as above; conditions: compound concentration: 200 uM; treatment time: 3 h
T5 sequence (whole entry): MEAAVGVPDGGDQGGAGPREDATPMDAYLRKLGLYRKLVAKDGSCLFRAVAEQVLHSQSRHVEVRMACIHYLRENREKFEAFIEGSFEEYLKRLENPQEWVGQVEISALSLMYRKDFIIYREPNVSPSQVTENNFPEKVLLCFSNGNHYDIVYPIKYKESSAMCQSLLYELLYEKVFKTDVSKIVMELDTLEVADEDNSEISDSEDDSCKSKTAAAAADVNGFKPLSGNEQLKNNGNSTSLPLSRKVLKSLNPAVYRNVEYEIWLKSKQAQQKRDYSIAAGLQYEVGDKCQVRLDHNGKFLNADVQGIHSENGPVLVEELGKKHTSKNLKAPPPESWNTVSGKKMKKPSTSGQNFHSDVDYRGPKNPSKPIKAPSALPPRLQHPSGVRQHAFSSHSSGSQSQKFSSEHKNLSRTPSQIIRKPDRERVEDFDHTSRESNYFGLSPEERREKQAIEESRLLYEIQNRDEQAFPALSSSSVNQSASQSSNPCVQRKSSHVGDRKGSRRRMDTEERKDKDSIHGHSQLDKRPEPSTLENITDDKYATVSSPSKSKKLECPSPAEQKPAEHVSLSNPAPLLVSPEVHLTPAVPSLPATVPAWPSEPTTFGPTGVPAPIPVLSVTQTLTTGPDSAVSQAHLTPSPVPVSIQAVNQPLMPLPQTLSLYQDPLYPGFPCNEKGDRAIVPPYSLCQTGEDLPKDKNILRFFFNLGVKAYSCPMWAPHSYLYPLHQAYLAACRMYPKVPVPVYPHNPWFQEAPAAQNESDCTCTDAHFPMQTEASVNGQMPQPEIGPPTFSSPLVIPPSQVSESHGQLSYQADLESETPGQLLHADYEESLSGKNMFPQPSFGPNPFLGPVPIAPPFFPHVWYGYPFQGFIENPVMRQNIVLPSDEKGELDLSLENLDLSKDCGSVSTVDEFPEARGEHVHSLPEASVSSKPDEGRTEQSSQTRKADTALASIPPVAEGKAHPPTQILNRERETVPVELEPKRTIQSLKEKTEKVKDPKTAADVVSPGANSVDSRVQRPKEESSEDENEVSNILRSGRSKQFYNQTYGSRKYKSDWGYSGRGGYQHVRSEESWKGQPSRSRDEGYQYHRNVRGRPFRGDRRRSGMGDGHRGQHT
In short: as §1

OTUD5 = biological target: T6, OTUD5 (UniProt Q96G74); test: as above; conditions: compound concentration: 200 uM; treatment time: 3 h
T6 sequence (whole entry): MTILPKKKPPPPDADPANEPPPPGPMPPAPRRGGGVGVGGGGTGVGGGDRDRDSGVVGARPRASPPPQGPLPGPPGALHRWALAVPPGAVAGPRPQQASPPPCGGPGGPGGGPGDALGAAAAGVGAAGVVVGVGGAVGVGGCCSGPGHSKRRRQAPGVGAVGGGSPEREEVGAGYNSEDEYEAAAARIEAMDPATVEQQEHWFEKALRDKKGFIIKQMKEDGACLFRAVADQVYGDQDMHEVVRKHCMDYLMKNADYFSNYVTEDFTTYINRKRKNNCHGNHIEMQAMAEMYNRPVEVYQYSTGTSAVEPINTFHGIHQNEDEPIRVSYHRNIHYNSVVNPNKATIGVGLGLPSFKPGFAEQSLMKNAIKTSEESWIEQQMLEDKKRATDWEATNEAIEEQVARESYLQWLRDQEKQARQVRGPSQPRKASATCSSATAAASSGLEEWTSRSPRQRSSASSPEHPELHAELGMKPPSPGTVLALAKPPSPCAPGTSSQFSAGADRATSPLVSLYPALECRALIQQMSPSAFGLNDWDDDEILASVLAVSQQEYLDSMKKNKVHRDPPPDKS
In short: as §1

Measured: log2 ratio of Biotin-Ahx-Ub-VS probe labelling

EIF3F, sequence (O00303 whole entry): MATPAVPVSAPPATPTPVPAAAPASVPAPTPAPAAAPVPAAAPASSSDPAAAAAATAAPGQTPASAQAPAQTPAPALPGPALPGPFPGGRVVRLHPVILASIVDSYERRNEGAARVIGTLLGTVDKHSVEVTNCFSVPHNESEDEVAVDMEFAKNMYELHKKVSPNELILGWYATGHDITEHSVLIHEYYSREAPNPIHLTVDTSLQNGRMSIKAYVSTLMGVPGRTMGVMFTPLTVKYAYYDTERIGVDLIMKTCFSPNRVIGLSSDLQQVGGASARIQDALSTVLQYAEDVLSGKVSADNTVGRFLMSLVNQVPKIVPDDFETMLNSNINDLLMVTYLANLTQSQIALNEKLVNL
OTUB1, sequence (Q96FW1 whole entry): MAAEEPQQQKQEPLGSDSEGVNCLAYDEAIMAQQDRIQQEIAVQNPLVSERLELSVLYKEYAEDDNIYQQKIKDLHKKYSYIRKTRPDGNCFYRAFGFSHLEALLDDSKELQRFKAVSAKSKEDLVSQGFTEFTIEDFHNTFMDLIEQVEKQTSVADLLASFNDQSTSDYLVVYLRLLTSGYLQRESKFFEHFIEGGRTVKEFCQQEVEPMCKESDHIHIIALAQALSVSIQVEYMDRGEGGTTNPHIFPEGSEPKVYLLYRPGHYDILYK
EIF3H, sequence (O15372 whole entry): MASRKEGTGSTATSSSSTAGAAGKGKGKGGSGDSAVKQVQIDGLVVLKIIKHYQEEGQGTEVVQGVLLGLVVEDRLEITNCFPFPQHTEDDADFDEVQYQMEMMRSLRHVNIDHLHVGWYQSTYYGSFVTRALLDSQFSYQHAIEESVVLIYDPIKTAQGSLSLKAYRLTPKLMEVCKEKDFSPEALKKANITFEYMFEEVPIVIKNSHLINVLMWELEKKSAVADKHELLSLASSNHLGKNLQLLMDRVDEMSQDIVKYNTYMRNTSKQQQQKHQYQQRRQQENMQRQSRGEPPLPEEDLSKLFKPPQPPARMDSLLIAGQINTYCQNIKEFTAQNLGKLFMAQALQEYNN
ATXN3, sequence (P54252 whole entry): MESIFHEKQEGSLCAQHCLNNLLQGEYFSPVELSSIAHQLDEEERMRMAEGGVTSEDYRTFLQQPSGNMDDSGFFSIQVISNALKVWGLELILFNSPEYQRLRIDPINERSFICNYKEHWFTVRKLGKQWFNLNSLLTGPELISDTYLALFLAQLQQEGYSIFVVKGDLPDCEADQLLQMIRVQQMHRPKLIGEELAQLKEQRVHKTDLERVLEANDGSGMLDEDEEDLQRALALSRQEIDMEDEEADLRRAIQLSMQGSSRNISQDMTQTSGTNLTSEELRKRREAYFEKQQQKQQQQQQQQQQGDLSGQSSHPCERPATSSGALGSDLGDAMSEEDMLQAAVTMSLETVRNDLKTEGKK

O=C(CCl)N[C@@H]1CCCc2ccccc21
inactive: USP38; compound concentration: 0.78uM -0.208 | USP38; compound concentration: 1.56uM -0.105 | USP38; compound concentration: 3.13uM -0.116 | USP38; compound concentration: 6.25uM -0.253 | USP38; compound concentration: 12.5uM -0.127 | USP38; compound concentration: 25uM -0.107 | USP38; compound concentration: 50uM -0.0917 | USP38; compound concentration: 100uM -0.166 | USP38; compound concentration: 200uM -0.233

O=C(CCl)NCc1ccc2c(c1)OCO2
active: BAP1 -3.05
inactive: ALG13 0.0126 | ATXN3 0.173 | EIF3F -0.126 | EIF3H -0.0114 | FAM105A -0.111 | OTUB1 -0.278 | OTUD4 -0.266 | OTUD5 0.0579
